# Records with an inconclusive call do not appear. Unmarked numbers belong to inactive results. Active and inactive are the calls of the source. The call rests on the fitted dose curve; in most records, active means well fitted inhibition curve with a large enough effect; inconclusive means small, poorly fitted or top-dose-only effect; inactive means no such curve, though single readings can be large or run the other way.
# Biological target: N-terminal Xaa-Pro-Lys N-methyltransferase 1 (Homo sapiens) (UniProt Q9BV86)
# Assay: Orthogonal qHTS for Inhibitors of N-terminal methyltransferase 1 (NTMT1): ThioGlo Assay
# Conditions: NTMT1 SAHH-coupled ThioGlo fluorescence, 30 min; series mostly up to 84.5 µM; activity, negative = inhibition: at the top concentration
# From the text: Assay Submitter (PI): Rong Huang Ph.D. Purdue University, West Lafayette, IN 47907 The N-terminal methytransferase 1 is the first methyltransferase that methylates protein alpha-N-amines and plays an important role in regulating cell mitosis, chromatin interactions and DNA repair. It is observed to be over-expressed in various cancer patient tissues like malignant melanoma and colorectal cancer tissues. Knockdown of NTMT1 in cancer cells causes cell mitotic defects and enhances sensitivity to DNA damaging chemotherapeutics. […] These critical cellular processes in which NTMT1 is implicated, coupled with emerging links to cellular dysfunction, strengthen the inference that NTMT1 is a compelling novel anticancer target. Progress have been made in understanding the molecular properties of NTMT1 and the biological consequences of protein alpha-N-terminal methylation, but there are no specific small molecule probes available for NTMT1 to fully characterize its MTase activity. To address this unmet need, a panel of assay is created and established to enable quantitative high-throughput screening (qHTS) for novel, potent, and selective small molecule NTMT1 inhibitors. Two orthogonal qHTS that use different reagents (ThioGlo vs. MTaseGlo) are developed for primary robotic screening against the NCATS chemical library of more than 400,000 small molecules. Identified inhibitors are reacquired, validated, and further characterized. […] Early Translation Branch (ETB) National Center for Advancing Translational Sciences (NCATS) National Institute of Health (NIH)
# Materials: NTMT1 enzyme, substrate SPKRIA, control peptide RCC1-6 is provided by the Huang laboratory. MTaseGlo Assay: PROTOCOL TABLE; SEQUENCE No. (e.g., 1, 2, 3, etc.); […] (e.g., Cells, Incubation, Reagent, etc.); VALUE; DESCRIPTION 1; Enzyme; 3 uL; Dispense enzyme mixture (final concentrations of 125 nM NTMT1) into Greiner 1536-well black / solid bottom assay plate (Greiner Bio One, Monroe, NC). 2; Compounds; 23 nL; Compounds (at various concentration) and 1uM final concentration of RCC1-6 (SPKRIA) control were transferred via a Kalypsys Pin Tool (Wako USA) equipped with a 1536-slotted pin array (Wako Automation, Richmond, VA). 3; Incubation; 1 min; Incubate at room temperature. 4; Substrate; 1 uL; Dispense 1 uL of substrate solution (100uM SAM, 10uM SAHH, 15uM ThioGlo3 final concentration) was added to the wells bringing the final assay volume to 4uL. The assay plate was covered with metal lids. 5; Detection; Fluorescence; Initial fluorescence readout (background signal) was detected using the ViewLux microplate imager with an excitation filter of 340 nm and 450 nm emission filter. 6; Incubation; 30 min; Assay plates were incubation at room temperature in the dark. 7; Detection; Fluorescence; Final fluorescence readout was detected using the ViewLux microplate imager with an excitation filter of 340 nm and 450 nm emission filter. The data was normalized to the background fluorescence.
# Chain of N-terminal Xaa-Pro-Lys N-methyltransferase 1 (Homo sapiens) (Q9BV86 whole entry, looked up): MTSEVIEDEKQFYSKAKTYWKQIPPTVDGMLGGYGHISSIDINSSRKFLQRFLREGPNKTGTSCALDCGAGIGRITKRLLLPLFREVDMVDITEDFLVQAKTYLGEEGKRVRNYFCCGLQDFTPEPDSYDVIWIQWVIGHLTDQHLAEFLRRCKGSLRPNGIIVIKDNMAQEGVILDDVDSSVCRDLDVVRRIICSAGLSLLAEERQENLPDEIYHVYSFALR
SMILES,"activity, negative = inhibition [%]",Potency
CN[C@@H]1C[C@@H](c2ccc(Cl)c(Cl)c2)c2ccccc21,33.8,–
C[N+]1(C)CCN(c2ccccc2)CC1,–,2740 nM (active)
NC(=O)CI,–,6890 nM (active)
C[N+]1(C)C2CCC1CC(OC(=O)c1c[nH]c3ccccc13)C2 (stereo unspecified),–,1940 nM (active)
C[N+](C)(C)CC#CCN1CCCC1=O,–,1540 nM (active)
NC1CCc2cc(O)c(O)cc2C1 (stereo unspecified),–,10900 nM (active)

# — PubChem BioAssay AID1645875 (National Center for Advancing Translational Sciences (NCATS), 2021)
